These results are taken from PubChem BioAssay (NCI).

About 83,000 compounds went through this panel and 20% of them were active in at least one assay; those are over-represented in the sample as a whole.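 Results are percent growth after 48 hours of single-concentration exposure. 100 means growth as in untreated cells, lower positive values show inhibition; negative values down to -100 show cell death.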 Values without a mark were called inactive. Activity calls are given as the source filed them. The calls were made as follows: active = growth percent below 10; inactive = the rest.

Holding throughout (test): NCI-60 one-dose screen, 48 h (100 = growth as untreated, 0 = no growth, -100 = all killed)
Holding throughout (settings): 10 µM unless noted

The test system of test [1] is NCI-H23 lung.
In test [2] the test system is NCI-H226 lung.
Test [3] has as its system HOP-62 NSCLC.
Test [4] concerns NCI-H460 lung.
Test [5] deals with HOP-92 NSCLC.
Test [6] relates to NCI-H522 lung.
For test [7], the system named is A549/ATCC NSCLC.
The test system of test [8] is 786-0 renal.
Test [9] deals with COLO 205 colon.
The subject of test [10] is DU-145 prostate.
The test system of test [11] is MALME-3M melanoma.
Test [12] has as its system MDA-MB-231 breast.
Test [13] concerns RXF 393 renal.
Test [14] deals with SF-268 CNS.
The test system of test [15] is SF-295 CNS.
Test [16] relates to SF-539 CNS.
For test [17], the system named is UACC-257 melanoma.
The subject of test [18] is M14 melanoma.
Test [19] concerns K-562 leukemia.

On to `O=C(/C=C/c1cccc(Br)c1)c1ccccc1`, for which the growth in [1] is 98.7%; in test [2] it was 92.8%; in [3], 70%; in [4], 104%; in test [5], 79%; in [6], 64.1%. For the same compound, the growth is 72.7% in test [7]; 72.3% in test [8]; 99.7% in test [9]; 92.1% in test [10]; 99.3% in [11]; 92.7% in test [12]. The growth in test [13] is 89.9%; in test [14], 89%; in [15], 94.9%; in test [16] it was 103%; in test [17] it was 81.7%; in test [18], 91.1%.
`CCOC(=O)c1cnc2cc(Cl)c(F)cc2c1Nc1cccc(NS(C)(=O)=O)c1`: the growth in test [1] is 80.8%; in [2], 96.4%; in test [3], 95.9%; in [4], 110%; in test [5] it was 67.6%; in test [6] it was 93%. Besides, the growth was 112% in [7]; 95.6% in test [8]; 124% in [9]; 101% in [10]; 91.4% in test [19]; 112% in [11]. Also, the growth is 80.6% in test [12]; 89.3% in test [13]; 90.1% in [14]; 93.7% in test [15]; 89.2% in test [16]; 118% in test [17]. In addition, the growth in [18] was 113%.
Consider `O=C(/C=C/c1ccc(Cl)cc1)/C=C/c1cc2ccccc2[nH]c1=O`, for which the growth is 68% in [1]; 93.5% in test [2]; 39.4% in [3]; 94.4% in test [4]; 92.5% in test [5]; 46.4% in test [6]. The growth in test [7] was 46.5%; in test [8], 88.5%; in test [9], 40.8%; in [10], 79.3%; in test [19], 10.1%; in test [11], 14.3%. Moreover, the growth in test [12] is 63.8%; in test [13] it was 38.3%; in [14], 45.2%; in test [15], 102%; in test [17], 88.9%; in [18], 60.3%.
Turning to `COc1ccc(-c2cc(C(=O)N=Nc3c(O)[nH]c4ccccc34)no2)cc1`, the growth in test [1] was 101%; in test [2], 94%; in test [3], 91.6%; in test [4], 102%; in test [5], 100%; in [6], 82.4%. For the same compound, the growth in [7] was 107%; in test [8], 104%; in test [9], 111%; in [10] it was 104%; in [19], 90.7%; in test [11], 102%. Further, the growth in test [12] is 96.9%; in test [13], 102%; in [14], 99.4%; in [15], 102%; in [16], 100%; in test [17] it was 114%. In addition, in test [18], the growth is 101%.
`O=C1c2ccccc2-c2nccc3cc(Cl)nc1c23`: the growth in test [1] is -62.3% (active); in [2] it was 48.2%; in test [3], 47.6%; in [4] it was 40.2%; in test [5], 21.2%; in test [6] it was -75.9% (active). For the same compound, the growth was 73% in test [7]; 71.1% in test [8]; 54.7% in test [9]; 37.3% in test [10]; -6.02% (active) in test [19]; -65.6% (active) in [11]. Also, the growth in test [12] was 78.7%; in [13] it was -43.1% (active); in [14], 24.6%; in test [15] it was 53.2%; in [17], 58.6%; in test [18], -63.4% (active).
Consider `Cc1ccc(S(=O)(=O)N(CCc2ccc(Cl)cc2)S(=O)(=O)c2ccc(C)cc2)cc1`, for which the growth in [1] is 90.9%; in test [2], 75.2%; in test [3], 103%; in test [4], 101%; in test [5], 88.1%; in [6] it was 77.4%. Moreover, the growth in test [7] was 88.3%; in [8], 94.4%; in test [9], 111%; in test [10], 105%; in test [19] it was 70%; in test [11] it was 93%. Besides, the growth in [12] is 108%; in test [14], 99.8%; in [16] it was 96.8%; in test [17], 92.4%; in [18] it was 106%.
For `CC1=N/C(=C\c2cccc(Br)c2)C(=O)O1`, the growth in [1] is 106%; in test [2], 106%; in [3], 92.8%; in test [4], 106%; in [5] it was 107%; in test [6], 87.7%. For the same compound, the growth is 89.3% in test [7]; 102% in [8]; 106% in test [9]; 109% in test [10]; 98.8% in [11]; 105% in [12]. In addition, the growth in test [13] was 112%; in test [14], 98.6%; in [15], 108%; in [16], 115%; in [17], 80.6%; in test [18], 104%.
Turning to `COc1ccc(/C=C2\N=C3Sc4cc(Cl)ccc4C(=O)N3C2=O)cc1`, the growth in test [1] was 96%; in test [2], 83%; in test [3], 103%; in test [4], 104%; in test [5] it was 82.6%; in test [6] it was 87.5%. The growth in test [7] is 96.4%; in test [8], 101%; in test [9], 105%; in test [10], 110%; in test [19] it was 94.1%; in test [11], 101%. Further, the growth in test [12] was 100%; in test [13], 106%; in test [14], 106%; in test [16], 98.7%; in [18], 99.6%.
As for `COC(=O)C12C3C(=O)N(c4ccc(OC)cc4)C(=O)C3C(c3cn(-c4ccccc4)nc3C)N1[C@H](c1cn(-c3ccccc3)nc1C)[C@@H]1C(=O)N(c3ccc(OC)cc3)C(=O)[C@@H]12` (some centres undefined), the growth is 103% in [1]; 99.7% in [2]; 116% in test [3]; 99.8% in test [4]; 97.4% in test [5]; 91.2% in test [6]. The growth was 100% in test [7]; 102% in test [8]; 112% in test [9]; 109% in test [10]; 92.3% in test [19]; 108% in test [11]. Moreover, the growth in [12] is 108%; in test [13], 102%; in test [14] it was 104%; in [15] it was 91.8%; in test [17], 98%; in [18] it was 105%.
For the compound `CC#Cc1nc2ccccc2c(=O)[nH]1`, the growth in test [1] is 80.6%; in [2], 64.5%; in [3] it was 58.3%; in test [4] it was 73%; in test [5], 92.7%; in test [6], 52.6%. Further, the growth in [7] was 72.2%; in test [8] it was 42%; in [9], 78.7%; in test [10] it was 84.7%; in [19], 37.8%; in test [11], 65.5%. Further, the growth in test [12] was 26.7%; in test [14] it was 53.7%; in [15], 87.2%; in test [16] it was 35.6%; in test [17], 48.2%; in [18], 51.9%.
With `C=C1C(=O)O[C@H]2[C@H]1CC/C(Cn1cc(Cc3c[nH]c4ccccc34)nn1)=C\CC[C@@]1(C)O[C@@H]21`, the growth was 37.1% in test [1]; 79.7% in [2]; 76.7% in test [3]; 79.7% in [4]; -8.55% (active) in test [5]; -79.2% (active) in [6]. The growth in test [7] was 57.9%; in test [8], -9.3% (active); in [9] it was -68.1% (active); in test [10], 20%; in test [19], -12.9% (active); in test [11], -40.6% (active). Further, the growth is 1.06% (active) in test [12]; -33.3% (active) in test [13]; 35.1% in [14]; 79.3% in [15]; -55.4% (active) in [16]; 43.8% in test [17]. Besides, in [18], the growth was 10.2%.
`COc1ccc(C2Nc3ccccc3-n3cccc32)cc1` (centres undefined): the growth in [1] was 80.4%; in test [2], 96.7%; in [3] it was 104%; in test [4], 102%; in test [5] it was 74.2%; in test [6], 95.7%. Moreover, the growth is 104% in [7]; 111% in [8]; 126% in [9]; 111% in [10]; 105% in [19]; 100% in [11]. The growth in test [12] was 78.7%; in test [13] it was 111%; in test [14] it was 98.7%; in test [15], 92.4%; in test [17], 98.9%; in test [18], 99.3%.
As to `c1ccc(Sc2ncnc3ccccc23)cc1`, the growth was 70.2% in test [1]; 82.2% in test [2]; 99.4% in test [3]; 89.9% in [4]; 48.9% in test [5]; 82.8% in [6]. Moreover, the growth was 90.4% in test [7]; 87.6% in [8]; 108% in test [9]; 89.3% in [10]; 71.4% in [19]; 64.1% in test [11]. For the same compound, the growth in [12] is 93%; in test [13], 83.1%; in [14], 70%; in test [15] it was 93.7%; in test [16], 89%; in [17] it was 70.5%. In test [18], the growth is 71%.
For `Oc1ccccc1/C=N/Nc1ccc2ccccc2n1`, the growth in test [1] is 45%; in test [2], 83%; in test [4], 27.2%; in [5] it was 70.9%; in [6], -9.13% (active); in [8], 65.3%. Further, the growth in test [9] is 31.2%; in [10], 55.6%; in test [19], 17.8%; in test [11], 35.2%; in test [12] it was 57.3%; in test [14], 52%. The growth in test [15] is 33.5%; in test [16] it was 42.1%; in test [17], 62.8%; in test [18], 52.3%.
On to `COc1cnc2c(c1)C(=O)c1c-2n(CCCBr)c(=O)c2cc([N+](=O)[O-])ccc12`, for which the growth is -5.87% (active) in test [1]; -1.66% (active) in test [2]; 3.86% (active) in test [3]; 2.4% (active) in test [4]; 26.5% in [5]; -18.4% (active) in test [6]. The growth in test [7] was 2.68% (active); in [8] it was 5.26% (active); in test [9], -26.2% (active); in [10] it was 7.11% (active); in test [19] it was 11.7%; in test [11] it was -2.44% (active). The growth in test [12] was 24.3%; in test [13], -10.8% (active); in test [14] it was 9.06% (active); in [15] it was -11.3% (active); in test [17] it was -32.3% (active); in test [18], 3.34% (active).
Consider `O=C(O)c1ccc2c(c1Sc1ccccc1)C(=O)c1ccccc1C2=O`, for which the growth in test [1] was 91.1%; in test [2], 92.6%; in test [3], 91.8%; in test [4], 100%; in [5] it was 76.7%; in test [6] it was 120%. Besides, the growth in [7] is 96.8%; in [8], 106%; in test [9], 112%; in test [10] it was 107%; in [19] it was 112%; in test [11], 83.4%. The growth was 90.1% in test [12]; 98.6% in test [13]; 101% in test [14]; 91.3% in [15]; 84.5% in test [16]; 96.3% in test [17]. Further, the growth in test [18] was 107%.
